Test results published in PubChem BioAssay AID1159580 (chemical genetic matrix, 2015).
Several values for one entry are separate records, joined by “and”; a condition that tells them apart may be missing. Identical values can stand only once. About 2,000 (36%) of roughly 5,500 compounds were called active. Roughly 18% stayed inconclusive and do not appear here. Cut-off read from the data, not from the text of the source: active = normalized growth mostly below about 0.91 (no sharp cut-off); inconclusive = no clear call, values can overlap the other calls; inactive = mostly above about 0.92. The list shows a part of the results.

Test: chemical genetic growth profiling, strain panel (AID 1159580);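 note: tested at 20 µM; growth read once vehicle control cultures reached saturation at 30 °C; 1 = growth at the plate median or of vehicle wells; lower values mean less growth of the strain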
Settings: S. cerevisiae deletion strains, growth OD

Measured: normalized growth

NNC(=O)c1ccncc1
inactive: locus YAL013W, strain DEP1, hits give low values 1.01 | locus YAL021C, strain ccr4, hits give low values 1.01 | locus YAL026C, strain drs2, hits give low values 0.991 | locus YAL030W, strain snc1, hits give low values 1.03 | locus YBL061C, strain skt5, hits give low values 1.01 | locus YBR009C, strain hhf1, hits give low values 0.986 | locus YBR021W, strain FUR4, hits give low values 1.01 | locus YBR023C, strain chs3, hits give low values 1.01 | locus YBR171W, strain sec66, hits give low values 1.02 | locus YBR229C, strain ROT2, hits give low values 1.01 | locus YBR231C, strain swc5, hits give low values 1.03 | locus YBR279W, strain paf1, hits give low values 1.01 | locus YCL011C, strain gbp2, hits give low values 0.984 | locus YCL016C, strain dcc1, hits give low values 0.981 | locus YCL029C, strain bik1, hits give low values 1 | locus YCL061C, strain MRC1, hits give low values 1.02 | locus YCL069W, strain vba3, hits give low values 1.02 | locus YCR088W, strain abp1, hits give low values 1.02 | locus YDL005C, strain med2, hits give low values 1.01 | locus YDL035C, strain GPR1, hits give low values 1.01 | locus YDL040C, strain nat1, hits give low values 1 | locus YDL074C, strain BRE1, hits give low values 1.03 | locus YDL101C, strain DUN1, hits give low values 1.01 | locus YDL185W, strain tfp1, hits give low values 0.991 | locus YDL192W, strain arf1, hits give low values 0.995 | locus YDR001C, strain nth1, hits give low values 1.02 | locus YDR069C, strain doa4, hits give low values 1.02 | locus YDR101C, strain arx1, hits give low values 0.997 | locus YDR137W, strain rgp1, hits give low values 0.989 | locus YDR159W, strain sac3, hits give low values 0.943 | locus YDR162C, strain NBP2, hits give low values 1.02 | locus YDR195W, strain ref2 1 | locus YDR297W, strain sur2, hits give low values 1.01 | locus YDR318W, strain mcm21, hits give low values 0.993 | locus YDR334W, strain swr1, hits give low values 1.01 | locus YDR335W, strain msn5, hits give low values 1.01 | locus YDR388W, hits give low values 0.992 | locus YDR392W, strain spt3, hits give low values 0.941 | locus YDR502C, strain sam2, hits give low values 0.993 | locus YEL003W, strain gim4, hits give low values 1.04 | locus YEL037C, strain rad23, hits give low values 1.02 | locus YEL061C, strain CIN8 (second series), hits give low values 1.01 | locus YEL061C, strain CIN8, hits give low values 1.01 | locus YER015W, strain faa2, hits give low values 1.01 | locus YER016W, strain bim1, hits give low values 1 | locus YER110C, hits give low values 0.988 | locus YER111C, strain swi4, hits give low values 1.01 | locus YER155C, strain BEM2 (second series), hits give low values 1.03 | locus YER155C, strain BEM2, hits give low values 1.01 | locus YER167W, strain BCK2, hits give low values 1 | locus YFR010W, strain ubp6, hits give low values 1.02 | locus YGL078C, strain dbp3, hits give low values 0.992 | locus YGL086W, strain mad1, hits give low values 1.01 | locus YGL167C, strain pmr1, hits give low values 1 | locus YGL173C, strain kem1, hits give low values 1.05 | locus YGL227W, strain vid30, hits give low values 1.02 | locus YGL240W, strain doc1, hits give low values 1.02 | locus YGL248W, strain PDE1, hits give low values 1.01 | locus YGL253W, strain hxk2, hits give low values 1.01 | locus YGR135W, strain pre9, hits give low values 0.971 | locus YGR252W, strain gcn5, hits give low values 0.943 | locus YHR013C, strain ard1, hits give low values 0.962 | locus YHR027C, strain rpn1, hits give low values 1.02 | locus YHR030C, strain SLT2, hits give low values 1 | locus YHR079C, strain IRE1 (second series), hits give low values 0.998 | locus YHR079C, strain IRE1, hits give low values 1.01 | locus YHR094C, strain hxt1, hits give low values 0.989 | locus YHR129C, strain ARP1, hits give low values 1.01 | locus YHR142W, strain chs7, hits give low values 1.01 | locus YHR200W, strain rpn10, hits give low values 1 | locus YIL066C, strain RNR3, hits give low values 1.02 | locus YIL073C, strain SPO22, hits give low values 1.01 | locus YIL125W, strain kgd1, hits give low values 1.01 | locus YIR030C, strain dcg1, hits give low values 1 | locus YJL092W, strain hpr5, hits give low values 1.01 | locus YJL095W, strain BCK1 (second series), hits give low values 1.01 | locus YJL095W, strain BCK1, hits give low values 1.02 and 0.991 | locus YJL115W, strain asf1, hits give low values 1.01 | locus YJL129C, strain trk1, hits give low values 1.02 | locus YJL134W, strain LCB3, hits give low values 1.01 | locus YJL154C, strain vps35, hits give low values 1.01 | locus YJL164C, strain tpk1, hits give low values 0.991 | locus YJL166W, strain qcr8, hits give low values 1.03 | locus YJL168C, strain set2, hits give low values 0.992 | locus YJL187C, strain SWE1 (second series), hits give low values 1.01 | locus YJR043C, strain POL32, hits give low values 1.01 | locus YJR066W, strain TOR1, hits give low values 0.932
